From PubChem BioAssay (NCATS)
Several values for one entry are separate records, joined by “and”; a condition that tells them apart may be missing. Equal values may be shown once. Records with an inconclusive call do not appear. A number with no mark means an inactive call. Activity calls are given as the source filed them. The call rests on the fitted dose curve; in most records, active means well fitted inhibition curve with a large enough effect; inconclusive means small, poorly fitted or top-dose-only effect; inactive means flat fitted curve, though single readings scatter.

The molecules below were run on HaCat (assay: Cytotoxic Profiling of Annotated Libraries Using Quantitative High-Throughput Screening (AID 1296008; further: nearly all actives have a fitted effect of over 60% in size)). Settings: Five cell lines viability, CellTiter-Glo ATP luminescence, 48-72 h; max response: stronger effect = lower value.
In short: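 Cytotoxicity was measured as CellTiter-Glo ATP luminescence, read after 10 min at room temperature. Compound treatment of the cells lasted 48 or 72 hr at 37 degrees Celsius in a qHTS format.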
On the % scale 0 is the no-effect control and ±100 the full control effect.

Row | SMILES | outcome | max response
1 | CC1COC2(c3ccccc3Cl)c3cc(Cl)ccc3NC(=O)CN12 (centres undefined) | inactive | 
2 | CN(C)CCc1c[nH]c2ccc(O)cc12 | inactive | 
3 | NC(=O)OCCCc1ccccc1 | inactive | 
4 | O=C(N[C@@H]1N=C(c2ccccc2F)c2cccc3c2N(CC3)C1=O)c1cc2ccccc2[nH]1 |  | -2.29%
5 | CC(CC(C(N)=O)(c1ccccc1)c1ccccc1)N(C)C (centres undefined) |  | -10.9%
6 | C#C[C@]1(O)C=C[C@H]2[C@@H]3CCC4=CC(=O)CC[C@@H]4[C@H]3CC[C@@]21CC | inactive | 
7 | C[C@@H]1CC[C@H]2[C@@H](C)C(=O)O[C@@H]3O[C@@]4(C)CC[C@@H]1[C@]32OO4 | inactive | 
8 | COc1cc(N)c(Cl)cc1C(=O)NC1CN2CCC1CC2 (centres undefined) |  | -3.99%
9 | CC(C)=CCN1CC[C@@]2(C)c3cc(O)ccc3C[C@@H]1[C@@H]2C |  | -13.3%
10 | C[C@H]1C(=O)O[C@@H]2CCN3CC=C(COC(=O)[C@](C)(O)[C@]1(C)O)[C@H]23 | inactive | 
11 | O=C(CCCN1CCC(n2c(=O)[nH]c3ccccc32)CC1)c1ccc(F)cc1 | inactive | 
12 | CCC1(CC)C(=O)NC(=O)NC1=O | inactive | 
13 | COc1ccc(C(=O)N2CCCC2=O)cc1 |  | -10.2% and -4.53%
14 | O=C(CBr)Nc1ccc(Cl)cc1C(=O)c1ccccc1F |  | 3.69%
15 | CCCCCCCCC(=O)NCc1ccc(O)c(OC)c1 |  | -25.6%
16 | CC(C)=C[C@@H]1[C@@H](C(=O)OCc2coc(Cc3ccccc3)c2)C1(C)C | inactive | 
17 | Nc1ccc(Cl)cc1C(=O)c1ccccc1F |  | 0.566%
18 | O=c1n(Cl)c(=O)n(Cl)c(=O)n1Cl | inactive | 
19 | CC(C)[N+](C)(CCC(C(N)=O)(c1ccccc1)c1ccccc1)C(C)C | inactive | 
